rTrxR1 inhibitor: rat TrxR1 inhibition; O89049; recombinant rTrxR1, NADPH fluorescence consumption, selenite substrate; Potency, µM (doses to about 114 µM), without a hit: at the highest dose activity change, negative = inhibition, actives largely listed as inhibitors; hit rate 1% among 390,000; AID 588453; also: potency is read from the fitted curve at half-maximal effect; nearly all actives have a fitted effect of over 65% in size
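Rat TrxR1 (90 nM in the dispensed reagent) was pre-reduced with 400 uM NADPH for 5 min at room temperature, then incubated with compound for 15 min. After 400 uM selenite was added, NADPH fluorescence (Ex 340/Em 450 nm) was followed for 8 min.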
Gal4-VP16 FLuc: counter-screen for ROR gamma inhibitors: Gal4-VP16 reporter; Drosophila S2 Gal4-VP16 UAS-luciferase, luminescence, 20 h; Potency, µM (series often up to 53.6 µM), for inactives: top-dose activity, negative = inhibition, most hits filed as inhibitors; hit rate 3.5% among 310,000;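 also: Gal4-VP16 expression switched on by copper sulfate through the metallothionein promoter; potency is read from the fitted curve at half-maximal effect; nearly all actives have a fitted effect of over 50% in size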
TrxR1 substrate: rat thioredoxin reductase 1 substrate activity; O89049; purified TrxR1 substrate turnover, NADPH consumption readout; Potency, µM (top dose mostly 114 µM), without a hit: at the highest dose activity change, negative = substrate turnover; hit rate 0.01% among 390,000; AID 588456; also: potency is read from the fitted curve at half-maximal effect; nearly all actives have a fitted effect of over 50% in size
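Rat TrxR1, dispensed at 90 nM, was prereduced with 400 uM NADPH (final) for 5 min at ~22 deg C, then incubated with compound 15 min before 400 uM selenite. A first-read NADPH fluorescence drop versus no-compound background flagged substrates.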
RORg inh: blocks mouse ROR gamma transcriptional activity; Potency, µM (doses to about 53.6 µM), for the others: at the top dose activity change, negative = inhibition, usual class: inhibitors; AID 2551; Drosophila S2 Gal4-RORgamma UAS-luciferase reporter, 20 h; hit rate 5.4% among 310,000; also: potency is read from the fitted curve at half-maximal effect; nearly all actives have a fitted effect of over 60% in size
Target sequence (P51450 whole entry, looked up, the tested form may be a part): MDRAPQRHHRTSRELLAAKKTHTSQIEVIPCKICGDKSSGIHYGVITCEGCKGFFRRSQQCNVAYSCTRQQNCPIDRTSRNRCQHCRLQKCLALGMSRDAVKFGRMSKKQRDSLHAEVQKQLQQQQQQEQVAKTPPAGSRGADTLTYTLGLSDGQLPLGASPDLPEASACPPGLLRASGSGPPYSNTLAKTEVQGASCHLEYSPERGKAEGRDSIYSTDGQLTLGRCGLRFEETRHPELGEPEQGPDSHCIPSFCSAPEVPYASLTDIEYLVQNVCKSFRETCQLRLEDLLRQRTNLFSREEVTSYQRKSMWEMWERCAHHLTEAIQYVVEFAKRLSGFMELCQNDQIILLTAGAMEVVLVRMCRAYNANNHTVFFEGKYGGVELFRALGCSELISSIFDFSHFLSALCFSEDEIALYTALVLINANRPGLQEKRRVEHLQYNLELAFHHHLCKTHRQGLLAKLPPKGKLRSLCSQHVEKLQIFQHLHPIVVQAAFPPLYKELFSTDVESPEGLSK
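Stably transfected Drosophila Schneider cells are the test system, with ROR gamma fused to Gal4 and luciferase under UAS control; luminescence is read after 20 hr of 700 uM copper sulfate induction at ambient temperature.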
GALK inh: inhibitors of human galactokinase. P51570. Purified GALK, Kinase-Glo residual ATP luminescence. Potency, µM (doses to about 57.5 µM), for inactives: top-dose activity change, negative = inhibition, most hits filed as inhibitors. hit rate 0.007% among 270,000. AID 1868; also: potency is read from the fitted curve at half-maximal effect
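Compounds were pin-transferred into ATP buffer (35 uM final), then GALK plus galactose (5 nM, 100 uM final) was added. After 1 h at room temperature, Kinase-Glo Plus was added and luminescence read after 10 min.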
Coupling enz: coupling enzyme interference in Giardia aldolase counter-screen. coupling enzyme system counterscreen, AmpLite Red fluorescence. activity change, negative = inhibition, % at 58.2 µM, hits read low. hit rate 0.67% among 290,000; in the data active = activity change below about -30%
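Compounds tested against the coupling enzymes alone at 57.5 uM final; readout was AmpLite Red fluorescence (525/598 nm) after 20 min at RT.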
Starred values were filed as active, the others as inactive; ? = inconclusive; . = no result shown; [ ] = remark or other dose. In the library only some 5.9% were active in any assay of this set; here they are far more common. Unless noted, calls follow the shape of the dose curve; as a rule, active = well fitted curve in the direction sought with a large enough effect; inconclusive = small, poorly fitted or top-dose-only effect, or another doubt; inactive = no such curve, though single readings can be large; an effect the other way counts as inactive or inconclusive. % is scaled to controls: 0 for no effect and ±100 for the full control effect.

SMILES	rTrxR1 inhibitor	Gal4-VP16 FLuc	TrxR1 substrate	RORg inh	GALK inh	Coupling enz
COc1ccc(CNCC(O)(c2ccccc2)c2ccccc2)cc1OC	39%	?	12%	40%	-1%	2
CCCCCCC(=O)N(O)C1CC(=O)N(c2ccc(C)cc2)C1=O (stereo not drawn)	16µM*	?	13%	11µM*	-2%	2
CN1C(=O)c2ccccc2C(O)c2ccccc21 (stereo not drawn)	13%	.	1%	.	.	.
CCN1CCN(CCCN(Cc2ccco2)C(=S)Nc2ccccc2Cl)CC1	21%[57.1 µM]	-12%[10 µM]	2%[57.1 µM]	14%	1%	-5
CCCOc1cccc(-c2cc(C(=O)NNC(=S)NCC)c3ccccc3n2)c1	2%	?	1%	?	-2%	-3
CCc1ccc(NC(=O)C2C3C=CC(C4CC34)C2C(=O)O)cc1 (stereo not drawn)	4%	4%	-3%	-11%	-3%	6
Oc1ccc(Br)cc1-c1ccn[nH]1	-7%	6.3µM*	-9%	2.8µM*	2%	0
CCc1nnc(NC(=O)CSc2nnc(-c3ccccc3NC(=O)c3ccccc3)o2)s1	29%	3.5µM*	35%	2.2µM*	9%	1
CC(=O)c1cccc(NC(=O)c2ccc3nc(Cc4ccccc4)oc3c2)c1	12%[57.1 µM]	.	-4%[57.1 µM]	.	.	.
Cc1ccc(C)c(NC(=S)Nc2cccc3cnccc23)c1	?	9%	-1%	?	10%	-37*
N#C/C(=C\Nc1ccc2cn[nH]c2c1)c1nc(-c2ccccc2)cs1	7%[57.1 µM]	?	-12%	?	-2%	-3
CN(c1cccc(NC(=O)CN(c2ccc(F)cc2)S(C)(=O)=O)c1)S(C)(=O)=O	2%	-4%	5%[57.1 µM]	3%	-1%	2
C/C(CC(=O)Nc1cccc(Cl)c1Cl)=N\NC(=O)c1ccccc1Br	11%[57.1 µM]	?	17%[57.1 µM]	?	3%	-1
Cn1c(C(=O)NCc2ccccc2F)cc2cc(S(=O)(=O)N3CCCCC3)ccc21	29%[57.1 µM]	.	3%[57.1 µM]	.	.	.
CCOc1ccc(NC(=S)NN2C(C)CCCC2C)cc1 (stereo not drawn)	3%	8.9µM*	-2%	2.2µM*	1%	4
CCc1cc(=O)oc2cc(OC(=O)c3ccco3)ccc12	-11%	5%	15%	-6%	4%	.
S=C(NCCSCc1ccc(Cl)c(Cl)c1)Nc1ccccc1	-18%	.	-4%	.	.	.
O=C(O)c1cccc(NC(=S)N/N=C/c2cccc(O)c2)c1	-11%[57.1 µM]	-5%	0%[57.1 µM]	0%	3%	1
CC12CCC(C(=O)N(CC(O)CN3CCCCCC3)C1=O)C2(C)C (stereo not drawn)	-8%	2%	-2%	-12%[10 µM]	1%	3
CC(=O)N1CCn2c3c(c(=O)c4cc(C)ccc42)CCC31 (stereo not drawn)	?	1%	1%	0%	-2%	-42*
CCOc1ccc(/C=N\NC(=O)CC(=O)NCCc2ccccc2)cc1	26%	.	0%	.	-5%	-1
O=C(Cn1ncn2nc(-c3cccs3)cc2c1=O)NCc1ccc(Cl)cc1	11%	.	-1%	.	.	.
Cc1nc2nc(-c3ccccc3)cn2nc1C	-13%	?	261%	10µM*	13%	0
CCC(=O)OCCNc1cc(Sc2nc3ccccc3s2)c2nonc2c1[N+](=O)[O-]	0.28µM*	4.5µM*	-1%	-37%	-1%	-13
O=C(N/N=C/c1ccc(Br)o1)/C(=C/c1ccc([N+](=O)[O-])cc1)NC(=O)c1ccccc1	-16%	?	-4%	10µM*	-2%	0
SMILES	rTrxR1 inhibitor	Gal4-VP16 FLuc	TrxR1 substrate	RORg inh	GALK inh	Coupling enz
Cn1c(N/N=C/c2ccccc2)nc2sc3c(c2c1=O)CCC3	6%[57.1 µM]	7.1µM*	-9%	1.6µM*	0%	-4
CCOCCn1c(=NC(=O)c2ccc3c(c2)OCCO3)sc2cc(OCC)ccc21	35%[57.1 µM]	.	44%[57.1 µM]	.	.	.
CCOCCCNC(=O)C(NC(=O)Cc1cccs1)c1ccc(Cl)cc1 (stereo not drawn)	32%[57.1 µM]	13µM*	6%[57.1 µM]	?	1%	2
CC(=O)c1c(C)[nH]c(C(=O)Nc2nc(-c3ccc(Cl)cc3)cs2)c1C	12%	?	-2%	?	3%	-2
O=C(Nc1ccc2c(c1)OCO2)C1CC(c2ccccc2O)=NO1 (stereo not drawn)	17%	?	5%	1.6µM*	5%	2
COc1cc(NCCC(=O)c2cccs2)c(OC)cc1Cl	18µM*	-21%	8%[57.1 µM]	-18%	1%	1
CC1C(=O)Nc2ccccc2N1C(=O)c1ccc(Cl)cc1 (stereo not drawn)	15%	-10%	1%	13%	3%	0
Cc1nnc(N/N=C/c2ccc([N+](=O)[O-])cc2)n1N	1%[57.1 µM]	-14%	-5%[57.1 µM]	?	-7%	-45*
COc1cccc(/C=N/NC(=O)C(=O)N/N=C/c2cccc(OC)c2O)c1O	23%[57.1 µM]	-7%	5%[57.1 µM]	19%	0%	0
COC(=O)/C=C1/S/C(=N/NC(=O)c2ccc(OC)cc2)NC1=O	4%	?	-8%	14µM*	7%	0
CCOC(=O)c1c(NC(=S)N2CCCCC2)sc2c1CCN(C(=O)OCC)C2	7%[57.1 µM]	0%	-1%	-40%	8%	1
CC(=O)N(C(C)=O)C1=C(C#N)C2(CCCCC2)Cc2ccccc21	25%[57.1 µM]	-10%	12%	16%	-2%	.
COc1ccc2nc(C)cc(N/N=C/c3cccc(OC)c3O)c2c1	1%	11µM*	-4%	?	-1%	-1
Cc1cc(C)cc(NC(=O)/C=C/c2ccc([N+](=O)[O-])s2)c1	17%[57.1 µM]	-12%	-11%	0%	0%	4
C=CCNC(=S)NNC(=O)c1cccc2ccccc12	0%	-27%	-2%	1.1µM*	0%	-1
COc1ccc(N2C(=O)[C@@H]3[C@H](C2=O)[C@H]2c4ccccc4C=CN2[C@@H]3C(C)=O)cc1	-28%	-4%	-12%	13%	-3%	-42*
Cc1ccc(Cn2cnc3nc4c(cc3c2=O)CCCC4)cc1	12%[57.1 µM]	.	-1%[57.1 µM]	.	.	.
COC(=O)C1=C(C)NC(=S)NC1c1sccc1C (stereo not drawn)	13%[57.1 µM]	-10%	7%[57.1 µM]	16µM*	9%	3
Cc1ccc(NC(=O)c2ccc(NCCN)c([N+](=O)[O-])c2)cc1	-12%	-28%	-11%	6.3µM*	-4%	8
COc1ccc(C2CC(=O)N3CN(c4ccc(C)c(Cl)c4)CSC3=C2C#N)cc1 (stereo not drawn)	?	13%	4%[57.1 µM]	-19%	2%	-36*
O=C(c1ccccn1)c1conc1C(=O)c1ccc(Br)cc1	16%	?	4%	13µM*	2%	0
COc1cc(NC(=S)N2CCN(Cc3ccccc3)CC2)cc(OC)c1	-3%	?	-1%	?	1%	1
C=CCn1c(CCCOc2ccc(Cl)cc2Cl)n[nH]c1=S	14%	5.6µM*	2%	3.5µM*	1%	-1

Screening results (PubChem BioAssay)
